The list is not random: actives were taken first. Their share in the collection is about 8.7%.
HP1b binding inh = blocks HP1-beta chromodomain binding to methylated histone tails | P83916 | Potency, µM (doses to about 114 µM), actives largely listed as inhibitors | AlphaScreen HP1-beta / biotin-H3K9me3 peptide binding | 0.56% of 390,000 active; note: nearly all actives have a fitted effect of over 70% in size
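AlphaScreen: HP1-beta (50 nM) preformed 30 min with biotin-H3(1-18)K9me3 peptide (50 nM) in PBS pH 7.4, 0.01% Tween-20. Compound added for 30 min at RT, then streptavidin donor/nickel chelate acceptor beads (10 ug/mL) for 30 min.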
ALOX12 inh = blocks human arachidonate 12S-lipoxygenase. P18054. purified 12hLO, xylenol orange hydroperoxide absorbance. Potency, µM (doses to about 108 µM), usual class: inhibitors. 1.1% of 580,000 active. AID 1671190
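Purified human 12hLO (150 nM final) in 25 mM Hepes, 0.01% Triton X-100, pH 7.0 was preincubated 15 min at room temperature with compound. Then 40 uM arachidonic acid was added, 30 min. Hydroperoxide was read by Fe-XO absorbance ratio 573/405 nm.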
Sfp inh = inhibitors of Bacillus subtilis Sfp phosphopantetheinyl transferase; Biochemical Sfp PPTase activity, qHTS; AID 1490; 3.5% of 310,000 active; Potency, µM, usual class: inhibitors; Q9F4F7;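 note: the enzyme is Sfp with the accession as filed and its product quenches rhodamine fluorescence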
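Buffer: 50 mM Hepes-Na pH 7.6, 10 mM MgCl2, 0.01% Nonidet P-40, 0.01% BSA. Enzyme 15 nM, pre-exposed to compound 15 min; substrates then added and fluorescence change tracked over 30 min.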
BAZ2B block = BAZ2B (human) inhibition; AlphaScreen BAZ2B-H3K14Ac peptide displacement; Q9UIF8; Potency, µM (titrated, usually from 114 µM), usual class: inhibitors; AID 504333; 4.4% of 360,000 active; note: nearly all actives have a fitted effect of over 60% in size
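In this displacement format the biotinylated H3(5-23) peptide acetylated at Lys14 serves as ligand at 50 nM, with BAZ2B at 50 nM in PBS pH 7.4 containing 0.01% Tween-20. Donor and acceptor beads are 10 ug/mL final.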
JMJD2A Tudor inh = inhibitors of human JMJD2A Tudor domain; AlphaScreen JMJD2A-Tudor / H3K4me3 peptide binding; Potency, µM (titrated, usually from 114 µM), actives largely listed as inhibitors; 4.4% of 390,000 active; O75164; note: nearly all actives have a fitted effect of over 50% in size
Target sequence (O75164 whole entry, looked up, the tested form may be a part): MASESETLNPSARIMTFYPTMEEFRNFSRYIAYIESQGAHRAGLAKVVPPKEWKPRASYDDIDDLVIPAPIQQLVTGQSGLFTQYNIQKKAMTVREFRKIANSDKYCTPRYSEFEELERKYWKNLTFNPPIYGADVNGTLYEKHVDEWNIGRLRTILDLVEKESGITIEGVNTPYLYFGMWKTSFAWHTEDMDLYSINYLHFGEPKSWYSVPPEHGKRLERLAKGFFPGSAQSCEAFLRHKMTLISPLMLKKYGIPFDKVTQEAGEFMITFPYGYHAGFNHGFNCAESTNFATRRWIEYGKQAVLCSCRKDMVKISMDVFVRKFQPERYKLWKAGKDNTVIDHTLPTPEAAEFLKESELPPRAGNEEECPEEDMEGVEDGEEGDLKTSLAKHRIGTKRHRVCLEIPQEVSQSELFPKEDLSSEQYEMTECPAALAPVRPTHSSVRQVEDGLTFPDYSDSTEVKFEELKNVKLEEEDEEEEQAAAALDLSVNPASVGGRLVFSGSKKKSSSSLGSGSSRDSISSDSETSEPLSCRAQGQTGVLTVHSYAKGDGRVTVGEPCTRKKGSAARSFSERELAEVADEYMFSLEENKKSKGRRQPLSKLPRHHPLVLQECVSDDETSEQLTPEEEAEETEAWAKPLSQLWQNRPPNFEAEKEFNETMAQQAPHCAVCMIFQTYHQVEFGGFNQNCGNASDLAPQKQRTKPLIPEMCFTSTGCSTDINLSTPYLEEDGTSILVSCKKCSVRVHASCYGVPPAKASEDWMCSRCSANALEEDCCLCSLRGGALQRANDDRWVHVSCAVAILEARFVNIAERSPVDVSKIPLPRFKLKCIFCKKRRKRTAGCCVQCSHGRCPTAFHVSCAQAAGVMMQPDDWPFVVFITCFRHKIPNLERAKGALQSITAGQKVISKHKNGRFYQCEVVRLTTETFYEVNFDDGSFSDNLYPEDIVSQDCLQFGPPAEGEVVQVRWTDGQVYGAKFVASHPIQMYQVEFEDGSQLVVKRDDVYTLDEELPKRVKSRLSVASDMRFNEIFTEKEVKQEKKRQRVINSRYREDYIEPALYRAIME
G9a block = blocks human histone lysine methyltransferase G9a | AID 504332 | Potency, µM (highest dose often 102 µM), hits mostly inhibitors | Q96KQ7 | G9a H3K9 monomethylation, AlphaScreen, 2 h | 8.8% of 350,000 active; note: nearly all actives have a fitted effect of over 75% in size
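Chemiluminescent proximity detection of H3K9 monomethylation, read after 10 min bead incubation in the dark. Reaction: 20 nM G9a, 500 nM biotin-H3K9 peptide, 20 uM SAM cofactor, 2 h, room temperature, following 15 min enzyme-compound preincubation.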
Large screens that a line does not name were inactive; ! = not confirmed by another sample. Calls come from the whole dose curve; as a rule, active = well fitted curve in the direction sought with a large enough effect; inconclusive = small, poorly fitted or top-dose-only effect, or another doubt; inactive = no such curve, though single readings can be large; an effect the other way counts as inactive or inconclusive.

COc1cccc(/C=C2\SC(=S)N(CCCC(=O)N(CCO)c3ccccc3)C2=O)c1	BAZ2B block inconclusive, JMJD2A Tudor inh 35.5µM, G9a block inconclusive
Cc1nc2c(C)cccn2c1/C(O)=C1\C(=O)C(=O)N(CCN(C)C)C1c1ccccc1 (stereo not drawn)	none
O=c1[nH]c2sc3c(c2c2nc(-c4ccccc4)nn12)CCC3	none (no result: HP1b binding inh, Sfp inh, BAZ2B block, JMJD2A Tudor inh, G9a block)
CN(C)CCN(C(=O)c1ccc(Br)s1)c1nc2cc3c(cc2s1)OCCO3	Sfp inh 56µM, G9a block inconclusive (no result: BAZ2B block)
COC(C(=O)N/N=C(\C)CC(=O)Nc1ccc(N(C)C)cc1)c1ccccc1 (stereo not drawn)	G9a block 16µM
COC(=O)c1sccc1NC(=O)c1c(Cl)cccc1Cl	ALOX12 inh inconclusive (no result: G9a block)
CC1(C)CC(=O)C(C=Nc2ccc3c(c2)OCO3)=C(O)C1	G9a block inconclusive
CCN(CC)CCC(c1ccc(N(C)C)cc1)c1c(O)cc(OC)cc1OC (stereo not drawn)	HP1b binding inh inconclusive, BAZ2B block 50µM, JMJD2A Tudor inh 40µM, G9a block inconclusive
CCCCOc1ccc(N=Nc2ccc(N)nc2N)cn1	HP1b binding inh inconclusive, ALOX12 inh inconclusive, JMJD2A Tudor inh 35µM
COc1ccc(N2CCN(C(C)C(=O)Nc3nnc(C)s3)CC2)cc1 (stereo not drawn)	JMJD2A Tudor inh inconclusive, G9a block 56µM
COC(=O)c1ccc(NC(=S)NC(=O)c2cccnc2)cc1	Sfp inh 89µM (no result: G9a block)
CC(C)(C)n1nnnc1C(c1ccccc1)N1CCN(C(=O)c2ccco2)CC1 (stereo not drawn)	none (no result: HP1b binding inh, Sfp inh, BAZ2B block, JMJD2A Tudor inh, G9a block)
CCS(=O)(=O)N1CCC(C(=O)Nc2ccc(Oc3ccccc3OC)cc2)CC1	none (no result: HP1b binding inh, Sfp inh, BAZ2B block, JMJD2A Tudor inh, G9a block)
COc1cc(C(CCN2CCCC(C)C2)c2c(OC)cc(OC)c3c(-c4ccccc4)cc(=O)oc23)cc(OC)c1OC (stereo not drawn)	JMJD2A Tudor inh inconclusive (no result: ALOX12 inh)
Cc1cc(=O)[nH]c2sc3c(C(F)(F)F)cc(=O)[nH]c3c12	none (no result: HP1b binding inh, Sfp inh, BAZ2B block, JMJD2A Tudor inh, G9a block)
O=C(CCc1ccc(-c2ccc(Cl)cc2)[nH]1)N[C@@H]1C[C@@H]2OCC[C@@H]21	none (no result: HP1b binding inh, Sfp inh, BAZ2B block, JMJD2A Tudor inh, G9a block)
Cc1c(C(=O)OC(C)C)sc(N)c1C#N	none (no result: HP1b binding inh, Sfp inh, BAZ2B block, JMJD2A Tudor inh, G9a block)
CC1(Br)C(Sc2ccccc2[N+](=O)[O-])=Nc2ccccc21 (stereo not drawn)	ALOX12 inh 7.9µM (no result: HP1b binding inh, Sfp inh, BAZ2B block, JMJD2A Tudor inh, G9a block)
CCC(=O)N1N=C(c2ccc(C)o2)CC1c1ccc(N(C)C)cc1 (stereo not drawn)	BAZ2B block inconclusive, JMJD2A Tudor inh inconclusive, G9a block 50.1µM
CSc1ncccc1C(=O)NNc1cc(Cl)ccc1Cl	G9a block 45µM (no result: ALOX12 inh)
CCCCCc1cc(=O)oc2c(C(CCN(CC)CC)c3ccc(OC)cc3)c(OC)cc(OC)c12 (stereo not drawn)	Sfp inh 56.2µM
Cc1ccc2c(c1)c1n[nH]c(=S)nc1n2CCc1ccccc1	none
COC/C=C/C1=CC2=CC(=O)C(C)(OC(=O)c3cnc4ccccc4n3)C(=O)C2=CN1c1ccc(CO)cc1 (stereo not drawn)	Sfp inh 56.2µM!, BAZ2B block 10µM (no result: HP1b binding inh, ALOX12 inh, JMJD2A Tudor inh, G9a block)
COCC(=O)N(C1CCOCC1)C1CCN(C(=O)Cc2ccc(OC)cc2)CC1	none (no result: HP1b binding inh, Sfp inh, BAZ2B block, JMJD2A Tudor inh, G9a block)
Fc1ccc(-c2noc(-c3nnn4c3COC(c3ccc(Cl)cc3)C4)n2)cc1F (stereo not drawn)	none (no result: HP1b binding inh, Sfp inh, BAZ2B block, JMJD2A Tudor inh, G9a block)
CCCCCOC(=O)CSc1nc2c(c(=O)[nH]c(=O)n2C)n1CCc1ccccc1	ALOX12 inh inconclusive, G9a block 13µM
O=C(O)c1cccc(C(=O)O)c1Br	BAZ2B block inconclusive, JMJD2A Tudor inh 89µM
CC(C)CNC(=O)C1CCCC1	none (no result: HP1b binding inh, Sfp inh, BAZ2B block, JMJD2A Tudor inh, G9a block)
O=C(O)/C(=C/c1ccc(Cl)c([N+](=O)[O-])c1)c1ccc(S(=O)(=O)N2CCCCC2)s1	ALOX12 inh 25.1µM (no result: Sfp inh, BAZ2B block, G9a block)
O=C(Nc1nnc(-c2ccccn2)o1)c1ccc(Br)cc1	BAZ2B block inconclusive, JMJD2A Tudor inh inconclusive
CCOC(=O)c1cnn2c(N)c(C#N)cnc12	BAZ2B block inconclusive, JMJD2A Tudor inh inconclusive, G9a block 44.7µM
CN(C)c1ccc(CN(CC2CCCO2)C(=O)c2ccc(Br)cc2)cc1 (stereo not drawn)	HP1b binding inh inconclusive, BAZ2B block 39.8µM, JMJD2A Tudor inh 50.1µM, G9a block 14.1µM (no result: Sfp inh)
Cc1ccc2c(=O)cc(C(=O)Nc3c(C)n(C)n(-c4ccccc4)c3=O)oc2c1	ALOX12 inh inconclusive, G9a block inconclusive (no result: Sfp inh)
O=[N+]([O-])c1ccc(Cl)cc1N1CCOCC1	none
